In the library only some 3.8% were active in any assay of this set; here they are far more common.
HSF1 inh: HSF1 inhibition; NIH3T3-HGL HSE-luciferase, MG132-induced, luminescence 8 h; stronger effect = lower value; activity change, negative = inhibition, % at 7.5 µM (by protocol); actives 0.77% (n = 300,000);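 active = more than half of replicate wells show activity change below -50%, luminescence cut by over half; inconclusive = some wells, but at most half, below -50%; inactive = no replicate well below -50%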;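 also: luciferase reports HSF-1 transcriptional activity via heat shock element; 0% = median of DMSO wells and -100% = zero luminescence signal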
MITF act: MITF TRPM1 promoter activation in melanoma cells; AID 588334; activation, % at 12.5 µM; SK-MEL-5 TRPM1-promoter luciferase, 24 h; % of positive control, neutral wells = 0; actives 0.75% (n = 300,000);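 active = mean activation of at least 80% with every replicate also reaching 80%; inconclusive = mean reaches 80% but some replicate falls short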;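 also: 0% = neutral control wells and 100% = parthenolide positive control wells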
HSF1 activator: increases HSF-1 driven luciferase reporter signal. actives 1.7% (n = 300,000). AID 504408. NIH3T3-HGL HSF-1 luciferase reporter, MG132, 8 h; 100% = twice DMSO control signal. activation, % at 9 µM;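 active = mean replicate activation of at least 50% with a set share of replicates each reaching 50%; inconclusive = only one of those two conditions met; inactive = mean below 50% and too few replicates reaching it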;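 also: 0% = median of the neutral control wells and 100% = twice that signal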
esBAF inh: SWI/SNF esBAF complex inhibition. mouse ES cells, Bmi1-luciferase knock-in reporter, 24 h; 100% = twice the neutral-well signal. reporter increase, % at 12.5 µM. actives 2% (n = 350,000). AID 602393; in the data active = activation above about 40%; inconclusive = no clear call, values can overlap the other calls;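 also: 0% = median of the plate's neutral control wells and 100% = double that signal; a rise in the Bmi1 reporter signal indicates esBAF inhibition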
Wnt bcat act: Wnt/beta-catenin pathway activation | actives 1.2% (n = 300,000) | Wnt/beta-catenin reporter cell assay, activator, plate reader | activation, % at 9.35 µM | AID 743398; in the data active = activation above about 30%, passing the limit was not always enough; inconclusive = no clear call, values can overlap the other calls;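 also: 0% = neutral control wells and 100% = positive control wells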
Starred values were filed as active, the others as inactive.

Results for Nc1c(C(=O)NCc2ccc3c(c2)OCO3)nnn1Cc1cccc(F)c1 ?
HSF1 inh: -1; MITF act: -7; HSF1 activator: 8; esBAF inh: -1; Wnt bcat act: 1

What do the screens show for `Cc1nc(Nc2nc3ccccc3o2)nc(C)c1C`?
HSF1 inh: 11; MITF act: 5; HSF1 activator: 19; Wnt bcat act: -2

Results for Cn1cnc2cc(NCc3ccc(Cl)cc3)ccc21 ?
HSF1 inh: 63; MITF act: 57; HSF1 activator: 66*; esBAF inh: inconclusive; Wnt bcat act: 0

What do the screens show for `O=C(CSc1nnc(-c2ccccn2)o1)Nc1cccc(Cl)c1`?
HSF1 inh: 16; HSF1 activator: 23; esBAF inh: 65*; Wnt bcat act: -2

Results for O=C(NCc1ccccc1F)[C@@H]1[C@@H](CO)[C@@H]2Cn3c(cccc3=O)[C@@H]2N1C(=O)CC1CC1 ?
esBAF inh: -3

How did Cc1nnc(N2C(=O)c3cccc4cccc(c34)C2=O)s1 do in these assays?
HSF1 inh: -55*; MITF act: -5; HSF1 activator: -63

What do the screens show for `C[C@H]1CCCCO[C@@H](CN(C)C(=O)c2ccccc2)[C@@H](C)CN([C@@H](C)CO)C(=O)c2cc(NC(=O)Nc3ccc(C(F)(F)F)cc3)ccc2O1`?
esBAF inh: -11

What do the screens show for `CCOc1ccc(/C=N/N(C)c2ccccc2)cc1OC`?
HSF1 inh: 51; MITF act: 109*; HSF1 activator: 73*; esBAF inh: 86*

How did Nc1nc(Nc2ccccc2)nc2ccccc12 do in these assays?
HSF1 inh: 20; HSF1 activator: 39; esBAF inh: 4; Wnt bcat act: 41*

Results for C[C@H](CO)N1C[C@H](C)[C@@H](CN(C)Cc2ccccc2F)Oc2cc(C#CC3CC3)ccc2S1(=O)=O ?
esBAF inh: 3

How did CN1CCN(C(=O)C[C@@H]2CC[C@@H]3[C@H](COC[C@H](O)CN3Cc3cccc(Cl)c3)O2)CC1 do in these assays?
esBAF inh: -7

Results for CCOC(=O)c1cnc2ccc(C(=O)OC)cc2c1NCCCN1CCOCC1 ?
HSF1 inh: -83*; HSF1 activator: -87; esBAF inh: 1; Wnt bcat act: 0

What do the screens show for `O=C(Nc1ccncc1)Nc1cccc(Cl)c1`?
HSF1 inh: 6; MITF act: 23; HSF1 activator: 5; esBAF inh: 4; Wnt bcat act: 1

Results for Oc1cccc(-c2nc3ccc4ccccc4c3c3c2CCC3)c1 ?
HSF1 inh: 37; MITF act: 93*; HSF1 activator: 59*

What do the screens show for `COc1cc(/C=C/c2noc(-c3ccccc3O)n2)ccc1OC(C)=O`?
HSF1 inh: 15; MITF act: inconclusive; HSF1 activator: 54*; esBAF inh: 19; Wnt bcat act: inconclusive

How did O=c1c2ccccc2nnn1Cc1ccccc1 do in these assays?
HSF1 inh: 0; MITF act: 2; HSF1 activator: 23; esBAF inh: 1; Wnt bcat act: 5

What do the screens show for `Cc1cc(C(=O)CN2C(=O)NC(CC(C)C)C2=O)c(C)n1C1CC1` (stereo unspecified)?
MITF act: 29; esBAF inh: 43*; Wnt bcat act: 5

Results for O=C(N/N=C1\CC(c2ccccc2)Oc2ccccc21)c1ccc(O)cc1 (stereo unspecified) ?
HSF1 inh: 35; MITF act: 2; HSF1 activator: 71*; esBAF inh: 14; Wnt bcat act: 3

What do the screens show for `C[C@H]1CN([C@@H](C)CO)C(=O)CCCn2cc(nn2)CO[C@H]1CN(C)C(=O)Nc1ccnc(N2CCOCC2)c1`?
esBAF inh: -3

How did COc1ccc(CN2C[C@H](C)[C@@H](OC)CN(C)C(=O)c3ccc(NC(=O)c4nc5ccccc5s4)cc3OC[C@@H]2C)cc1 do in these assays?
esBAF inh: 31

How did COc1ccccc1CNC(=O)C(C)NS(=O)(=O)c1ccc(Br)cc1 (stereo unspecified) do in these assays?
HSF1 inh: -73*; MITF act: 7; HSF1 activator: -80; esBAF inh: -12; Wnt bcat act: -1

What do the screens show for `Cc1noc(C)c1NC(=O)N(C)C[C@@H]1Oc2ccc(NC(=O)NC3CCCCC3)cc2CC(=O)N([C@H](C)CO)C[C@@H]1C`?
esBAF inh: 5

Results for CCOC(=O)c1cccc(NC(=O)CSc2nc(N)cc(N)n2)c1 ?
HSF1 inh: 32; MITF act: -6; HSF1 activator: 55*; esBAF inh: -7

Results for O=C(Nc1nc(-c2ccccn2)cs1)C1CC1 ?
HSF1 inh: 6; MITF act: 47; HSF1 activator: 13; esBAF inh: 46*; Wnt bcat act: 10

How did COc1ccc(-c2cc3ccc(O)cc3oc2=O)cc1OC do in these assays?
HSF1 inh: -2; MITF act: 19; HSF1 activator: 14; esBAF inh: 21; Wnt bcat act: 4

What do the screens show for `Clc1ccc(-c2cnc3cccnn23)cc1`?
esBAF inh: 50*; Wnt bcat act: 0

Results for COc1ccc(C)cc1Nc1nc(N)c2ccccc2n1 ?
HSF1 inh: 4; HSF1 activator: 23; esBAF inh: 13; Wnt bcat act: -1

Results for COc1ccc(C(=O)Nc2cc(C(F)(F)F)ccc2-n2cnc3ccccc32)cc1 ?
HSF1 inh: 28; MITF act: -7; HSF1 activator: 65*; Wnt bcat act: -2

What do the screens show for `O=C(Nc1ccccc1N1CCN(C(=O)c2ccc(Cl)cc2)CC1)c1cccc([N+](=O)[O-])c1`?
HSF1 inh: 33; MITF act: -1; HSF1 activator: 71*; Wnt bcat act: 1

Results for COc1cc(NC(=O)c2cccs2)ccc1NC(=O)Cc1ccccc1 ?
HSF1 inh: 3; MITF act: 19; HSF1 activator: 9; esBAF inh: 3; Wnt bcat act: 2

How did O=C(CCN1C(=O)C2CCCCC2C1=O)Nc1nc2c(F)cc(F)cc2s1 (stereo unspecified) do in these assays?
MITF act: 90*; esBAF inh: inconclusive; Wnt bcat act: 41*

How did O=C(Nc1ccc(N2CCOCC2)c(F)c1)c1cccs1 do in these assays?
HSF1 inh: 22; MITF act: 110*; HSF1 activator: 32; esBAF inh: 23; Wnt bcat act: inconclusive

Results for CN1CCN(Cc2cc(Cl)c3cccnc3c2OC(=O)c2cccs2)CC1 ?
HSF1 inh: -8; MITF act: -29; HSF1 activator: -12; Wnt bcat act: 62*

How did Cc1ccc(C(=O)Nc2ccc(C(F)(F)F)n(C)c2=O)cc1 do in these assays?
HSF1 inh: 13; MITF act: 23; HSF1 activator: 2; Wnt bcat act: 54*

Results for C[C@H]1CN([C@@H](C)CO)C(=O)c2cccc(NS(=O)(=O)c3cn(C)cn3)c2O[C@H]1CN(C)C(=O)NC1CCCCC1 ?
esBAF inh: -7

Results for COc1cc2c(cc1NC(=O)CSc1nc3ccc(C)cc3[nH]1)oc1ccccc12 ?
HSF1 inh: 48; HSF1 activator: 74*
